Laboratory results taken from PubChem BioAssay AID2599 (Sanford-Burnham Center for Chemical Genomics, 2010).
The campaign covered roughly 330,000 compounds. About 5,800 (1.8%) were called active.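 Rule for the calls: active = inhibition above about 50% at the single tested dose (limit read from the data); inactive = the rest.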 The full list was thinned out, with actives kept by preference.

target: Sentrin-specific protease 6 (Homo sapiens) (UniProt Q9GZR1); test: SENP6 protease inhibitors, primary screen, biochemical, luminescence, uHTS (AID 2599); conditions: Recombinant SENP6 catalytic domain, aminoluciferin luminescence; at 10 µM; hits give high values;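 note: plate controls were DMSO wells with enzyme for no effect and DMSO wells lacking enzyme for full effect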
Sequence (Q9GZR1 628-1112 limits assumed): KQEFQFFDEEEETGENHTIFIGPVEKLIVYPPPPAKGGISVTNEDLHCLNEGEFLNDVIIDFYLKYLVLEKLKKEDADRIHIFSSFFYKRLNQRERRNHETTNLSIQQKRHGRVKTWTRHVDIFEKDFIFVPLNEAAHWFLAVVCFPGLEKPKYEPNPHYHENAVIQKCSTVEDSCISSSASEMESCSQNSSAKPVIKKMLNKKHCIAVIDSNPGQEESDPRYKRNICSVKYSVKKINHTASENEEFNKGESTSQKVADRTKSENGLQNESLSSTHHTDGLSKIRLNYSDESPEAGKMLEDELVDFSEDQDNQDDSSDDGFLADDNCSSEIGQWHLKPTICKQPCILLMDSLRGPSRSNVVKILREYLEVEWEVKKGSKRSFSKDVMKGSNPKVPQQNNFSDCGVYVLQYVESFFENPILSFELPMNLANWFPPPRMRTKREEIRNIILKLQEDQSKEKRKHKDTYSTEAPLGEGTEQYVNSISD

inhibition, active:
Cn1c(NC(=O)c2ccccc2)nc2ccccc21 75.7%
O=C(Cc1nc2ccccc2[nH]c1=O)c1ccc(Cl)cc1 50.3%
O=C(Nc1ccccc1F)c1ccc2c(c1)OCO2 71.4%
Clc1ccc2nc(CSc3ccccc3)cn2c1 72.1%
Cc1cccc(OCC(=O)Nc2ccccc2F)c1 56.4%
Cc1[nH]n(C(N)=S)c(=O)c1N=Nc1ccc(Cl)cc1Cl 96.1%
CCOc1ccc2nc(C(=O)N3CCCC(C)C3)sc2c1 (stereo unspecified) 70.8%
CC(C)n1cnc2c(NCc3ccccc3)cc(N[C@@H](CO)Cc3ccccc3)cc21 75.8%

inhibition, inactive:
FC(F)(F)c1ccc(-n2cn[nH]c2=S)cc1 -14.6%
CSCC[C@H](NC(=O)N1CCn2c1nc1ccccc12)C(=O)NC1CCCCC1 -2.54%
CCOC(=O)N1CCN(c2cc(C)c([N+](=O)[O-])cc2F)CC1 -3.66%
CCCn1c(SCC(=O)Nc2c(C)cccc2C)nnc1C(C)C -9.77%
CCCCC(c1nnnn1CS(=O)(=O)c1ccc(C)cc1)N1CCC(C(N)=O)CC1 (stereo unspecified) -48.9%
O=C(CCN1C(=O)[C@H]2CC=CC[C@H]2C1=O)NCc1nc(-c2ccccc2)no1 -11%
O=c1cc(Cl)c2ccccc2n1-c1ccccc1 -18.3%
Cn1cccc1C(=O)NC(=O)COC(=O)Cc1coc2ccc3ccccc3c12 -4.09%
O=S(=O)(Cc1nnnn1-c1ccccc1)c1ccccc1 6.33%
CCCCN(CC)C(=O)C1CCCN(S(=O)(=O)c2cccc3nsnc23)C1 (stereo unspecified) 8.83%
CCCCOc1ccc(-c2ncc(C(=O)OCC)c(N)n2)cc1 -8.7%
O=C(Nc1ccccc1-c1nc2ccccc2[nH]c1=O)c1cccs1 0.16%
CCCc1cc(C(=O)Nc2ccc(C(=O)OC)cc2)cs1 -4.63%
CC(=O)N1CCN(C(=O)c2cccc(S(=O)(=O)Nc3ccc(C)cc3)c2)CC1 -4.46%
Cc1cc(C)c(NC(=O)CN2CCOCCOCCOCCOCC2)c(C)c1 -4.6%
Cc1cc(C(=O)Cn2cnc3cc([N+](=O)[O-])ccc3c2=O)c(C)n1CC1CCCO1 (stereo unspecified) -13.2%
CCN1C(=O)c2cccc3c(S(=O)(=O)Nc4ccccc4O)ccc1c23 -9.84%
CC(NC(=O)C1CCC(CNc2c(N3CCOCC3)c(=O)c2=O)CC1)c1ccccc1 (stereo unspecified) -0.949%
CC1CCCC(C)N1C(=O)COC(=O)COc1ccccc1C#N (stereo unspecified) -21.9%
Cc1cccc(NC(=O)CSCC(=O)Nc2nnc(C3CC3)s2)c1 -3.73%
Cc1noc(C)c1CSc1nc2cc(S(=O)(=O)N3CCOCC3)ccc2o1 3.51%
Oc1ccc(CNc2ccccc2O)cc1 17.3%
CC(=O)c1sc(N/N=C\c2ccc(C)cc2)nc1C 23.9%
O=C(Nc1nnc(CCOCCOCCc2nnc(NC(=O)c3ccco3)s2)s1)c1ccco1 14.7%
O=C(Nc1ccccc1Cl)O/N=C(/c1ccccc1)c1ccccn1 5.09%
O=C(Nc1nnc(C2CC2)s1)c1cc(Cl)sc1Cl 4.15%
CS(=O)(=O)c1ccc2nc(NC(=O)c3ccc(Cl)nc3)sc2c1 0.381%
O=C(Nc1cccc(C(=O)N2CCCC2)c1)c1ccccc1 -14.4%
